# Bioassay records (PubChem BioAssay)
# UBC9 SUMO inh – SUMOylation inhibition; actives 0.36% (n = 290,000); HTRF SUMOylation assay, SAE1/SAE2 + UBC9, in vitro; inhibition, % at 35 µM; P63279; in the data active = inhibition above about 50%, passing the limit was not always enough
# Casp6 inh – caspase-6 (human) enzyme inhibition; inhibition, % at 12.5 µM; purified caspase-6, Z-VEID-R110 cleavage fluorescence; actives 0.53% (n = 350,000); P55212;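 active = mean inhibition across replicates at least about 35%, with every replicate also reaching that limit, limit read from the data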;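 also: 0% = median of neutral control wells and 100% = no fluorescence left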
# NSD2 HMT inh – NSD2 (human) methyltransferase inhibition. O96028. NSD2 peptide methylation, AlphaScreen, 120 min. inhibition, % at 12.5 µM. actives 0.54% (n = 310,000). AID 743445; in the data active = inhibition above about 50%
# SIRT5 inh – blocks human SIRT5 desuccinylation of peptide; Q9NXA8; actives 1.1% (n = 330,000); Purified SirT5, succinyl-peptide AMC, trypsin-coupled fluorescence; AID 652115; inhibition, % at 15 µM; in the data active = inhibition above about 15%
# * hit, by the source's call; x = no result shown; ! = not confirmed by another sample. This is a sample that favours compounds with a hit; in the whole collection about 1.6% have one here.
SMILES,UBC9 SUMO inh,Casp6 inh,NSD2 HMT inh,SIRT5 inh
COc1ccc(/C=N/NC(=O)c2ccncc2)cc1Cn1nc([N+](=O)[O-])c(Br)c1C,10.8,12.1,-1.4,19.8*
N#Cc1c(/N=C/c2ccc(-c3ccc(C(=O)O)c(Cl)c3)o2)sc2c1CCCC2,x,27.8,28.3,5.3
C[C@@H]1CN([C@H](C)CO)C(=O)c2cc(NS(=O)(=O)c3ccccc3)ccc2O[C@@H](C)CCCCO[C@H]1CN(C)Cc1ccc(Cl)c(Cl)c1,x,0.2,x,4.4
CCCNC(=O)N1CC2(C1)[C@H](c1ccccc1)[C@H](CO)N2C(=O)C1CC1,x,0.6,x,23.8*
C[C@H](CO)N1C[C@H](C)[C@H](CN(C)C(=O)Nc2ccc3c(c2)OCO3)Oc2ccc(NC(=O)Nc3ccc(C(F)(F)F)cc3)cc2C1=O,x,-1.9,x,15.4*
O[C@H]1C[C@H](c2ccccc2)N(Cc2cccs2)C[C@@H]1n1cc(-c2ccc(F)cc2)nn1,x,-1.9,x,16.3*
C[C@@H](NC(=O)C[C@@H]1CC[C@H](NC(=O)C2CCC2)[C@@H](CO)O1)c1ccccc1,x,-1.5,x,1.2
COc1cccc(-c2ccc3c(c2)[C@@H]2[C@@H](CCN2S(=O)(=O)c2cccc(OC)c2)[C@H](CO)N3)c1,x,1.1,x,7.4
CCOc1ccc(CN2CCN(C(=O)c3cccc(F)c3)CC2)cc1,-17.2,1.3,1.7,19.3*
Cc1ccc(S(=O)(=O)N(C)C[C@H]2OCCCC[C@H](C)Oc3ccc(NS(=O)(=O)c4ccc(Cl)cc4)cc3C(=O)N([C@H](C)CO)C[C@@H]2C)cc1,x,2.1,x,24.0*
C[C@@H]1CN([C@H](C)CO)C(=O)c2cccc(NC(=O)c3nc4ccccc4s3)c2O[C@@H]1CN(C)C(=O)NC1CCCCC1,x,-1.3,x,34.1*
CCOc1ccc(-n2c(C)c(C(C)=O)c(C(C)=O)c2C)cc1,-1.0,x,-2.3,x
CO[C@@H]1CN(C)C(=O)c2ccc(NS(=O)(=O)c3ccccc3F)cc2OC[C@@H](C)NC[C@@H]1C,x,1.0,x,-1.2
C[C@H](CO)N1C[C@H](C)[C@@H](CN(C)C(=O)Nc2ccccc2)Oc2ccc(NS(=O)(=O)c3ccc(Cl)cc3)cc2CC1=O,x,-0.7,x,-3.4
CCCN(C)C[C@H]1Oc2cc(C#Cc3ccc(F)cc3)ccc2S(=O)(=O)N([C@H](C)CO)C[C@@H]1C,x,-1.6,x,15.0*!
CNC[C@H]1OCCCC[C@@H](C)Oc2ccc(NS(=O)(=O)c3cccs3)cc2C(=O)N([C@@H](C)CO)C[C@H]1C,x,1.1,x,3.6
C[C@@H]1CCCCO[C@@H](CN(C)C(=O)Nc2ccc(C(F)(F)F)cc2)[C@H](C)CN([C@@H](C)CO)C(=O)c2cc(NS(=O)(=O)c3ccc(Cl)cc3)ccc2O1,x,-0.4,x,19.2*
COc1ccc(C(=O)Nc2sc3c(c2C#N)CCN(C(C)=O)C3)cc1,7.1,-3.6,1.0,-6.1
CCCN(C)C[C@@H]1OCCCC[C@H](C)Oc2ccc(N(C)C)cc2C(=O)N([C@H](C)CO)C[C@@H]1C,x,-15.3,x,4.6
C=C[C@]1(C)C=C2C(=O)C[C@H]3C(C)(C)CCC[C@]3(C(=O)O)[C@@]2(O)CC1,x,0.4,x,x
COc1ccc(C=C2OC(=O)C(C(C)=O)=C2O)cc1,x,10.6,0.8,10.8
Cc1ccc(S(=O)(=O)NCC2CCCO2)cc1 (configuration not stated),2.4,0.4,1.2,-0.9
O=C(N/N=C/c1ccc(Cl)c([N+](=O)[O-])c1)c1cc(-c2ccc3c4c(cccc24)CC3)n[nH]1,51.1*,-8.4,0.8,-2.6
C[C@@H]1CN([C@@H](C)CO)C(=O)c2cc(NC(=O)C3CCCCC3)ccc2O[C@@H]1CN(C)CC1CC1,x,x,x,-6.7
O=C(CCCN1C(=O)/C(=C/c2ccco2)SC1=S)Nc1ccccc1C(=O)O,67.7,61.7*,x,26.5*
SMILES,UBC9 SUMO inh,Casp6 inh,NSD2 HMT inh,SIRT5 inh
C[C@@H]1CN([C@@H](C)CO)C(=O)c2cc(NC(=O)CCCN(C)C)ccc2O[C@@H]1CN(C)C(=O)NC1CCCCC1,x,-1.1,x,-2.0
O=C1NN(c2ccccc2)C(=O)/C1=C/c1ccc(Sc2ccc(Cl)cc2)o1,20.0,39.8*,x,2.9
CC(N)C(=O)NC(C(=O)NC(C)C(=O)Nc1cccc2ccccc12)C(C)C (configuration not stated),x,44.9*,x,0.4
C[C@H]1CN([C@@H](C)CO)C(=O)c2cccc(NS(=O)(=O)c3cn(C)cn3)c2O[C@H]1CN(C)Cc1ccc(Oc2ccccc2)cc1,x,-1.5,x,29.3*
CCN(CCC(=O)Nc1cc([N+](=O)[O-])ccc1OC)Cc1ccccc1,69.4*,x,0.2,x
N#C[C@@H]1[C@H](c2ccccc2-c2ccccc2F)[C@@H](CO)N1C(=O)c1cccc(F)c1,x,0.6,x,17.6*
C[C@@H]1CN([C@H](C)CO)C(=O)c2cccc(NS(=O)(=O)c3ccccc3)c2O[C@@H]1CN(C)Cc1ccc(-c2ccccc2)cc1,x,-0.3,x,8.3
O=C(C[C@@H]1CC[C@H](NC(=O)C2CCOCC2)[C@H](CO)O1)Nc1ccc(-c2ccccc2)cc1,x,1.3,x,2.5
C[C@@H]1CCCCO[C@@H](CN(C)Cc2ccc3c(c2)OCO3)[C@@H](C)CN([C@H](C)CO)C(=O)c2cc(NC(=O)c3ccccc3)ccc2O1,x,1.5,x,3.1
N#C/C(=C\Nc1ccccc1SC(F)(F)F)c1nc(-c2ccc(F)cc2)cs1,11.1,1.4,-2.5,18.7*
O=C(c1ccc(F)cc1)N1CC2(C1)[C@@H](c1ccccc1)[C@@H](CO)N2Cc1ccccn1,x,2.6,x,0.6
Cc1ccc(NC(=O)c2cc(S(=O)(=O)NCC3CCCO3)ccc2F)cc1 (configuration not stated),x,42.5*,0.9,x
O=C(CN1C(=O)/C(=C\c2ccco2)SC1=S)Nc1ccc(O)cc1C(=O)O,82.5*,73.1*,x,48.5*
CO[C@H]1CN(C)C(=O)c2cc(NC(=O)NC(C)C)ccc2OC[C@@H](C)N(C(=O)CC2CC2)C[C@@H]1C,x,2.2,x,20.1*
O=C(O)C1CSC(c2ccncc2)N1 (configuration not stated),2.6,x,x,x
COC(=O)c1sc(N2C(=O)C(=O)/C(=C(/O)c3ccccc3)C2c2ccco2)nc1C (configuration not stated),8.1,36.6*,3.1,4.8
C[C@H]1CN([C@@H](C)CO)C(=O)c2cc(NC(=O)C3CCCCC3)ccc2O[C@@H]1CN(C)CC1CC1,x,x,x,22.4*
CCOC(=O)C1CCN(C(=O)Nc2ccc3nc(-c4ccco4)c(-c4ccco4)nc3c2)CC1,73.2*,x,x,x
COC(=O)C[C@@H]1CC[C@H]2[C@H](COc3ccc(NC(=O)c4cnccn4)cc3C(=O)N2C)O1,x,-1.9,x,4.6
CC(C)c1cn(CC[C@@H]2CC[C@@H](NS(=O)(=O)c3ccc(Cl)cc3)[C@H](CO)O2)nn1,x,1.3,x,-4.3
Cn1cnc2nc(Cl)nc(Cl)c21,x,0.2,x,3.8
O=C(CSc1nnc(COc2ccccc2)o1)N1CCOCC1,8.7,2.3,-2.9,22.7*
